Common to all, as to conditions: concentration: 1 μM, replicates: in singlicate; n = 1
Assay [1] relates to T1, MINK.
T1 construct: gene MINK1

The test system of assay [2] is MKK7.
Assay [3] deals with MKNK1.
For assay [4], the system named is MKNK2.
Assay [5] relates to T2, MLCK.
T2 construct: gene MYLK3

Assay [6] concerns T3, MLK1.
T3 construct: gene MAP3K9

In assay [7] the test system is MLK2.
The subject of assay [8] is MLK3.
Assay [9] deals with MRCKA.
The test system of assay [10] is T4, MRCKB.
T4 construct: gene CDC42BPB
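Further: KINOMEscan kinase panel screen.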

For the compound `CS(=O)(=O)CCNCc1nc(-c2ccc3ncnc(Nc4ccc5c(cnn5Cc5ccccc5)c4)c3c2)cs1.Cl.Cl` [GW569716], the “%Inh” value in assay [1] came to 1%; in [2], 0%; in assay [3], 0%; in assay [4], 23%; in [5], 0%; in assay [6] it was 1%. Besides, the “%Inh” value in assay [7] is 0%; in assay [8], 0%; in assay [9], 17%; in assay [10] it was 18%.
Consider `O=C(Nc1n[nH]c2nc(-c3cccs3)c(Br)cc12)C1CC1` [SB-735297], for which the “%Inh” value in assay [1] is listed as 28%; in assay [2] it was 0%; in assay [3], 46%; in assay [4], 39%; in assay [5], 90%; in assay [6], 0%. The “%Inh” value in [7] is given as 0%; in [8] it was 0%; in [9] it was 16%; in assay [10], 0%.
`Cc1c(Cn2c(C)c(C)n3c(=O)cc(N4CCOCC4)nc23)cccc1C(F)(F)F` [GSK2328680]: the “%Inh” value in [1], in assay [2], in assay [3], in [4], in assay [5] and in [6] was 0% throughout. In addition, the “%Inh” value in assay [7] was determined as 0%; in [8] it was 8%; in assay [9], 0%; in [10] it was 6%.
On to `COc1nccc(-c2c(-c3ccc(F)cc3)ncn2CCCN2CCOCC2)n1` [SB-282852], for which the “%Inh” value in [1] is on record as 0%; in [2] it was 23%; in assay [3] it was 54%; in assay [4] it was 42%; in [5], 0%; in assay [6], 0%. In addition, the “%Inh” value in assay [7] is listed as 0%; in [8], 0%; in [9] it was 12%; in assay [10] it was 0%.
For `CC(=O)c1c(C)c2cnc(Nc3ccn(C)n3)nc2n(C2CCCC2)c1=O`, the “%Inh” value in assay [1] is reported as 8%; in [2], 0%; in [3], 0%; in assay [4], 0%; in assay [5], 0%; in assay [6], 0%. Moreover, the “%Inh” value is given as 21% in assay [7], 0% in [8], 0% in assay [9] and 5% in [10].
As to `COc1cccc(C2=C(Nc3cc(Cl)c(O)c(Cl)c3)C(=O)NC2=O)c1` [SB-390767], the “%Inh” value in assay [1] turned out to be 0%; in [2], 26%; in assay [3] it was 6%; in assay [4] it was 26%; in [5], 0%; in assay [6], 0%. In addition, the “%Inh” value worked out at 4% in [7], 0% in assay [8], 0% in assay [9] and 3% in assay [10].
With `Fc1ccc(-c2nc[nH]c2-c2ccncc2)cc1` [SB-217360], the “%Inh” value amounted to 58% in assay [1]; 9% in [2]; 0% in assay [3]; 0% in [4]; 0% in assay [5]; 0% in [6]. Besides, the “%Inh” value worked out at 30% in assay [7], 1% in assay [8], 37% in assay [9] and 27% in assay [10].
With `CC(C)c1cc(-c2ccc3c(N)n[nH]c3c2)nc(N)n1` [GSK2250882], the “%Inh” value in assay [1] was found to be 21%; in assay [2], 0%; in assay [3], 36%; in assay [4] it was 82%; in assay [5] it was 16%; in assay [6], 0%. The “%Inh” value was found to be 0% in assay [7], 18% in assay [8], 12% in [9] and 0% in assay [10].
Take `Cl.Cl.Cl.N#Cc1ccc(CCNc2nccc(-c3cccc(CN4CCNCC4)c3)n2)cc1` [GSK2137462]: the “%Inh” value in assay [1] came to 3%; in assay [2], 0%; in assay [3], 46%; in assay [4], 2%; in [5] it was 0%; in assay [6], 0%. In addition, the “%Inh” value in assay [7] is on record as 0%; in [8], 0%; in [9], 48%; in assay [10] it was 19%.
Regarding `O=C(Nc1n[nH]c2cc(-c3ccsc3)ccc12)C1CC1` [SB-732932], the “%Inh” value in assay [1] came to 67%; in assay [2], 8%; in [3], 0%; in assay [4], 54%; in [5], 65%; in assay [6] it was 3%. Moreover, the “%Inh” value in assay [7] came out at 0%; in assay [8], 0%; in [9], 13%; in assay [10], 0%.
On to `COc1ccc(Nc2nccc(NCCNC(=O)Nc3cc(C)ccc3C)n2)cc1` [GSK1379899], for which the “%Inh” value in assay [1], in [2], in assay [3], in assay [4], in assay [5] and in assay [6] was 0% in each case. In addition, the “%Inh” value was 36% in [7], 5% in [8], 1% in assay [9] and 0% in [10].
Turning to `Cc1ccc(NC(=O)Nc2ccc(Cl)cc2)cc1-c1ccc(C(=O)Nc2ccncc2)cc1` [GSK1398472], the “%Inh” value in assay [1] came to 11%; in assay [2], 21%; in [3], 10%; in assay [4], 7%; in assay [5] it was 0%; in assay [6], 0%. Further, the “%Inh” value is recorded as 0% in assay [7], 15% in assay [8], 16% in assay [9] and 0% in [10].
Consider `Cn1cnc2c(N)ncnc21` [SKF-97623], for which the “%Inh” value amounted to 0% in [1]; 0% in assay [2]; 38% in assay [3]; 0% in assay [4]; 0% in assay [5]; 0% in assay [6]. The “%Inh” value in assay [7] worked out at 0%; in assay [8], 0%; in assay [9], 12%; in [10], 0%.
Regarding `COc1ccc(Nc2nccc(-c3ccc(NC(=O)c4cc5cc(F)ccc5[nH]4)cc3)n2)cc1` [GSK1229496], the “%Inh” value turned out to be 4% in [1]; 0% in [2]; 14% in assay [3]; 0% in [4]; 0% in [5]; 0% in assay [6]. Moreover, the “%Inh” value in assay [7] came to 0%; in assay [8], 0%; in [9], 17%; in assay [10], 0%.
With `NS(=O)(=O)c1cccc(N/C=C2\C(=O)Nc3ccc(S(=O)(=O)Cc4c(Cl)cccc4Cl)cc32)c1` [GSK398099], the “%Inh” value amounted to 80% in assay [1]; 0% in assay [2]; 0% in [3]; 12% in assay [4]; 0% in assay [5]; 0% in assay [6]. The “%Inh” value stood at 0% in [7], 0% in assay [8], 15% in [9] and 0% in [10].
Take `CNc1cc(-c2ccc3c(N)n[nH]c3c2)nc(N)n1` [GSK2224810]: the “%Inh” value in [1] worked out at 29%; in [2] it was 0%; in [3], 4%; in assay [4], 31%; in assay [5], 73%; in assay [6] it was 7%. The “%Inh” value is 0% in assay [7], 2% in assay [8], 6% in assay [9] and 8% in assay [10].
With `CCc1ccc(-c2ccc3c(c2)-c2n[nH]cc2S(=O)(=O)N3C)cc1`, the “%Inh” value in assay [1] was 2%; in assay [2], 0%; in assay [3], 0%; in assay [4], 0%; in [5], 16%; in [6] it was 13%. For the same compound, the “%Inh” value in assay [7] is reported as 16%; in assay [8] it was 0%; in assay [9], 0%; in assay [10], 6%.

Source of the values: PMC5540273 (PLoS ONE, 2017).
